11 molecules from PubChem BioAssay (NCATS) can be followed below.

“And” between values parts separate entries of the source, which are not always exact repeats. Equal entries are not always repeated. Results filed as inconclusive are left out. For part of these data: Results with a measured potency or affinity are listed apart. The source made the active and inactive calls.

A short description of assay [1]: qHTS for Activators of Parkin Expression: LOPAC Validation Assay (NLuc Reporter) (AID 720572). In outline: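 NLuc signal, read 10 min after reagent and following a prior FLuc read, is normalized to DMSO (0) and positive controls (100%). Cells: neuronal Parkin-promoter coincidence reporter line; compounds tested 7-point, 24 h, 37 C, 5% CO2.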
For orientation: Quantitative high-throughput screening tests each substance at several concentrations.

The target in assay [2] is T1, Hexokinase-4 (Homo sapiens) + Glucokinase regulatory protein (Homo sapiens) (UniProt P35557+Q14397). As to the kind of experiment: qHTS assay for inhibitors of recombinant human GCK-GKRP interaction: Diaphorase-coupled assay (AID 743205). In outline:
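Compounds pre-incubated 20 min with substrate, then 10 nM GST-GCK with 10 nM FLAG-GKRP added. GCK activity coupled via G6PDH and diaphorase to resorufin (5 mM glucose, 0.4 mM ATP, 0.15 mM NADP+, pH 7.6), read kinetically over 30 minutes at Ex 525/Em 590 nm.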

In assay [3] the target is T1, Hexokinase-4 (Homo sapiens) + Glucokinase regulatory protein (Homo sapiens). As to the kind of experiment: qHTS assay for inhibitors of recombinant human GCK-GKRP interaction: ADP-Glo assay (AID 743206).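 Note: plate controls were DMSO plus enzyme for no effect and no enzyme for full effect.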 In outline:
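Pin-transferred compounds meet a 15 nM GST-GCK/15 nM FLAG-GKRP/2 uM S6P mix (dispense concentrations). ATP is then added to 0.4 mM final with 5 mM glucose, and the reaction runs 60 min at room temperature. ADP is quantified luminescently.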

For assay [4] the target is unchanged. Put plainly: qHTS assay for inhibitors of recombinant human GCK-GKRP interaction: HTRF assay (AID 743207).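 Note: 0% = DMSO with GCK present and -100% = DMSO wells lacking GCK.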 Summed up:
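HTRF binding of 5 nM GST-GCK and 5 nM FLAG-GKRP with 2 uM S6P in pH 7.1 Hepes buffer (MgCl2, KCl, DTT, Tween 20, BSA). Anti-FLAG XL665 and anti-GST donor added, 60 min at room temperature; 665/615 nm read, normalized to with- and without-GCK controls.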

For assay [5] the following is noted: Ebola virus entry assay, green fluorescence channel.
The conditions of assay [6]: Ebola virus entry assay, blue channel fluorescence.
For assay [7] the following is noted: Ebola virus entry assay, green fluorescence channel. This is another data set of the same source.
A short description of assay [8]: qHTS Assay for Identifying Gametocytocidal Compounds (AID 743244).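 For max response: % is set by controls: 0 for no effect and ±100 for the full control effect; actives lower the fluorescent signal which means gametocytes are killed.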 Note: potency is the fitted concentration of half-maximal effect. The conditions noted are these: P. falciparum 3D7 stage III-V gametocytes, alamarBlue, 72 h; max response: stronger effect = lower value. Summed up:
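Viability read-out was resazurin reduction (alamarBlue, 24 h) measured at Ex 525/Em 598 nm. Beforehand, late-stage (III-V) 3D7 P. falciparum gametocytes at 20,000 cells/well were incubated with compound 72 h at 37C under 5% CO2.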

The nature of assay [9]: qHTS profiling of the MIPE4 collection as inhibitors of Plasmodium falciparum (3D7) proliferation (AID 743344; call rule not given here;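 note: scaled between DMSO vehicle wells and 0.29 µM artemisinin as full inhibition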). The conditions noted are these: P. falciparum 3D7 in erythrocytes, SYBR Green DNA fluorescence, 72 h; at 28.5 µM (top of the series) unless noted. Summed up:
(§1)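 Parasite DNA was quantified by SYBR Green I fluorescence (ex 485, em 535 nm) after overnight lysis in saponin/Triton buffer at room temperature. Cultures at 0.3% parasitemia and 2.5% hematocrit were first exposed to compound for 72 h at 37 C; signals were normalised to artemisinin (0.29 uM) and vehicle wells.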

Assay [10] can be described thus: qHTS profiling of the MIPE4 collection as inhibitors of Plasmodium falciparum (DD2) proliferation (AID 743345; call rule not given here). As to conditions: P. falciparum Dd2 in erythrocytes, SYBR Green DNA, 72 h; at 28.5 µM (top of the series) unless noted. Summed up: as §1
A short description of assay [11]: qHTS profiling of the MIPE4 collection as inhibitors of Plasmodium falciparum (DD2) proliferation (Rep 2) (AID 743346; call rule not given here). As to conditions: P. falciparum Dd2 in erythrocytes, SYBR Green DNA, 72 h; at 28.5 µM (top of the series) unless noted. Summed up:
as §1

Assay [12] can be described thus: qHTS assay for small molecule agonists of the antioxidant response element (ARE) signaling pathway measured by Nrf2-dependant transcriptional activity (AID 720636; active = well fitted curve in the direction sought with a large enough effect in the repeat runs; an effect the other way counts as inactive or inconclusive;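 note: HepG2 cells with an ARE-driven luciferase reporter; % of control where 0% means no effect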). Summed up:
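First, ARE-luc HepG2 cells attached for 6 hr at 37 C in 1% dialyzed FBS medium. Next, compound or DMSO was added and incubated 16 hr. Finally, ONE-Glo reagent was added and luminescence measured after 30 min.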

A short description of assay [13]: qHTS assay for small molecule antagonists of the retinoid-related orphan receptor gamma (ROR-gamma) signaling pathway - cell viability counter screen (AID 720652; active = well fitted curve in the direction sought with a large enough effect in the repeat runs; an effect the other way counts as inactive or inconclusive;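 note: CHO reporter cells with doxycycline-induced ROR-gamma expression; compound exposure lasted 16 hr before ATP read; % is set by controls: 0 for no effect and ±100 for the full control effect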). In outline:
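Cytotoxicity counter screen: intracellular ATP (CellTiter-Glo luminescence) measured in the doxycycline-induced CHO RORE-luciferase reporter line after 16 hr compound exposure at 37 C, 5% CO2.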

Assay [14] in a line: qHTS assay for small molecule agonists of the antioxidant response element (ARE) signaling pathway measured by Nrf2-dependant transcriptional activity - cell viability counter screen (AID 720653; active = well fitted curve in the direction sought with a large enough effect in the repeat runs; an effect the other way counts as inactive or inconclusive; note: % is set by controls: 0 for no effect and ±100 for the full control effect). As to conditions: ARE-bla HepG2 viability, CellTiter-Glo ATP luminescence, 16 h; stronger effect = lower value. Summed up: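 ARE-bla HepG2 cells treated with compounds for 16 h at 37C; this counter screen measures viability as intracellular ATP by CellTiter-Glo luminescence after 30 min at room temperature.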

Assay [15] is described as follows: qHTS assay for cell viability of HEK293 cells (AID 743288). Note: % is set by controls: 0 for no effect and ±100 for the full control effect; nearly all actives have a fitted effect of over 50% in size. As to conditions: ATP luminescence (CellTiter-Glo), 18 h, stronger effect = lower value. Summed up:
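Steps: plate 2,000 parental HEK293 cells per well; incubate ≥5 h, 37 C; add compounds in DMSO; incubate 18 h, 37 C; add CellTiter-Glo; wait 30 min at room temperature; read luminescence.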

Assay [16] in a line: qHTS assay for cell viability of the p53RE-bla HCT-116 cell line (AID 743292). Note: % is set by controls: 0 for no effect and ±100 for the full control effect; nearly all actives have a fitted effect of over 55% in size. In outline:
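Quantitative high-throughput format: compounds in DMSO were pinned onto p53RE-bla HCT-116 cells (4,000/well) and incubated 16 h at 37 C. Total intracellular ATP, read by CellTiter-Glo luminescence, reflects viable cell number.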
Throughout, for efficacy: 0% is about no effect.

T1 sequence (P35557 whole entry, looked up): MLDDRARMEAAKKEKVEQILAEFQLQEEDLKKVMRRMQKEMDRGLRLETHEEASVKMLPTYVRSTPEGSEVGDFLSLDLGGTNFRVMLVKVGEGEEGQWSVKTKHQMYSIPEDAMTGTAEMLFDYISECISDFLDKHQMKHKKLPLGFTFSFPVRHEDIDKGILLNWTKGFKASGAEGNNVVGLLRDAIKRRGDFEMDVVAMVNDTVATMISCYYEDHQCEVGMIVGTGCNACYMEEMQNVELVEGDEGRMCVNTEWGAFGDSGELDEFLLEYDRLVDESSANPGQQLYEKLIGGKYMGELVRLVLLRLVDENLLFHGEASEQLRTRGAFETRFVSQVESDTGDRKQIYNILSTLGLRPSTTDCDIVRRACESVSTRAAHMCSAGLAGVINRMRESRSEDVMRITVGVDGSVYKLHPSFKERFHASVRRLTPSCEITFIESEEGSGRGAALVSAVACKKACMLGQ
T1 sequence (Q14397 whole entry, looked up): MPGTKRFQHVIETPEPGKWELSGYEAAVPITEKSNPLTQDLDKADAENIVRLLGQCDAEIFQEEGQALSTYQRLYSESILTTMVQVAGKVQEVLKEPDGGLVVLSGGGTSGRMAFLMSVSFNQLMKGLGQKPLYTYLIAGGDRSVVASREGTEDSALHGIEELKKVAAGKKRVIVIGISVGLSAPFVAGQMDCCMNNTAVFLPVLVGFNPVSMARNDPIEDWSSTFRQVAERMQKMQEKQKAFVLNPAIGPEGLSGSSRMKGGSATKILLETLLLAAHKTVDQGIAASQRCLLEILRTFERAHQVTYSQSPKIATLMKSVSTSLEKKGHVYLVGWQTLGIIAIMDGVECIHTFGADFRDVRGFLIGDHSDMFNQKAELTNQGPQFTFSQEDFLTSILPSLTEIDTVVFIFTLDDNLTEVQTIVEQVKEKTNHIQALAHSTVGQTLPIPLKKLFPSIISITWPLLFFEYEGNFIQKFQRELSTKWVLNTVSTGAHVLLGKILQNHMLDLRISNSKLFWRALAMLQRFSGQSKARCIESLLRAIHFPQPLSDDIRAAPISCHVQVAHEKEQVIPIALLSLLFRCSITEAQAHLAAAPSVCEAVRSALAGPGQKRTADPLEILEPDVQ

Regarding `COc1ccc2c(c1OC)C(=O)O[C@H]2[C@@H]1c2cc3c(cc2CCN1C)OCO3`, the call in [1], in assay [2], in assay [3] and in assay [4] was inactive. Besides, the efficacy in assay [5] is 26.4% (inactive).

As for `NC(=O)CC[C@@H]1NC(=O)[C@H](Cc2ccccc2)NC(=O)[C@H](Cc2ccc(O)cc2)NC(=O)[C@@H](N)CSSC[C@@H](C(=O)N2CCC[C@H]2C(=O)N[C@@H](CCCN=C(N)N)C(=O)NCC(N)=O)NC(=O)[C@H](CC(N)=O)NC1=O`, the molecule was classed as inactive in [6] and in assay [7].

`CN1C(=O)CCS(=O)(=O)C1c1ccc(Cl)cc1` (stereo not drawn): the outcome in assay [1], in assay [2], in [3] and in assay [4] was inactive. Also, the max response in [8] was -2.23% (inactive) and 6.27% (inactive). The parasite growth, % of DMSO control in [9] was 98.6%. In assay [10], this molecule yielded a parasite growth remaining, % of DMSO control (lower = more inhibition) of 91.5%. Also, the parasite growth, % of control (lower = inhibition) in assay [11] was 126%. For the same molecule, the efficacy in assay [5] was 19.9% (inactive).

As for `CCN(CC)C(=O)[C@@H]1C=C2c3cccc4[nH]cc(c34)C[C@H]2N(C)C1`, the Potency in assay [8] is 63.1 µM (active). Moreover, the efficacy in assay [5] is 49.3% (inactive).

Turning to `O=C(O)c1ccccc1S`, the max response in [8] was 58.9% (inactive). For the same molecule, the efficacy in assay [5] is 16.8% (inactive).

On to `CCC(C)(C)c1ccc(O)cc1`, for which the result in assay [12] and in assay [13] was inactive. Also, the max response in assay [14] was -17% (inactive) and -1.76% (inactive); in [8] it was 15.1% (inactive); in assay [15], 6.76% (inactive) and -11.5% (inactive). Moreover, in [16], the Potency result is “inactive”. The efficacy in assay [5] was 13.1% (inactive).

In the case of `C[C@H](N)C(=O)c1ccccc1`, the max response in [8] is 39.4% (inactive) and -13% (inactive). In addition, the efficacy in assay [5] is 31.4% (inactive).

Turning to `O=c1[nH]oc2c1CCNC2`, the molecule was called inactive in [1], in [2], in assay [3] and in assay [4]. The max response in assay [8] is 1.24% (inactive) and 27.1% (inactive). The efficacy in [5] was 22.4% (inactive).

`COP(=S)(OC)Oc1ccc(S(=O)(=O)N(C)C)cc1`: the max response in [8] was 17.5% (inactive). The efficacy in assay [5] was -33.6% (inactive).

Consider `CC(=O)CC(c1ccccc1)c1c(O)c2ccccc2oc1=O` (stereo not drawn), for which the max response in assay [8] is 17.5% (inactive) and 36.1% (inactive). Besides, in assay [9], the parasite growth, % of DMSO control stood at 71.1%. The same molecule returned a parasite growth remaining, % of DMSO control (lower = more inhibition) in assay [10] of 93.4%. In addition, the parasite growth, % of control (lower = inhibition) in [11] was 69.5%. Moreover, in assay [5], the efficacy is -35.3% (inactive).

As to `COP(=S)(OC)SCN1C(=O)c2ccccc2C1=O`, the molecule was classed as inactive in [12]. Moreover, the figures for the max response in assay [14], in assay [8] and in assay [15] were 3.01% (inactive), -4.68% (inactive) and -19.3% (inactive), respectively. Besides, the Potency entry in assay [16] was “inactive”. Further, the efficacy in assay [5] was -28.1% (inactive).
